Screens as filed in PubChem BioAssay.
Compounds with a hit are over-represented: about 2.8% of the library has one in this group of screens.
FXN GAA850 act: frataxin GAA850 promoter activation. HEK293 lucGAA850 FXN promoter luciferase reporter, 24 h; percent of 10 µM SAHA response. activation, % at 6 µM. 360,000 compounds, 0.56% hits;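 active means activation above the average of all compounds screened plus 3 SD, cutoff fixed separately per campaign, cut at about 7.5% in these data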;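 further: 0% = DMSO wells and 100% = 10 µM SAHA wells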
Wnt bcat act: activates Wnt/beta-catenin signaling in a reporter cell assay; activator, plate reader; activation, % at 9.35 µM; 300,000 compounds, 1.2% hits; in the data active means activation above about 30%, passing the limit was not always enough; inconclusive means no clear call, values can overlap the other calls;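 further: 0% = neutral control wells and 100% = positive control wells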
MITF TRPM1 HTS: activators of MITF-driven TRPM1 promoter activity in SK-MEL-5 cells; 300,000 compounds, 0.75% hits; activation, % at 12.5 µM; SK-MEL-5 TRPM1-promoter luciferase, 24 h; % of positive control, neutral wells = 0;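 active means mean activation of at least 80% with every replicate also reaching 80%; inconclusive means mean reaches 80% but some replicate falls short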;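 further: 0% = neutral control wells and 100% = parthenolide positive control wells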
esBAF inh: blocks esBAF chromatin remodeling in mouse ES cells | reporter increase, % at 12.5 µM | 350,000 compounds, 2% hits | AID 602393 | Bmi1-luciferase knock-in reporter, 24 h; 100% = twice the neutral-well signal; in the data active means activation above about 40%; inconclusive means no clear call, values can overlap the other calls;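 further: 0% = median of the plate's neutral control wells and 100% = double that signal; a rise in the Bmi1 reporter signal indicates esBAF inhibition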
The depositor's hits bear a star; u = inconclusive; x = no result given.

SMILES	FXN GAA850 act	Wnt bcat act	MITF TRPM1 HTS	esBAF inh
Cc1ccccc1NC(=O)CSc1ccc(-c2ccc(-n3cccn3)cc2)nn1	0.1	11.3	13.6	17.4
O=C(COc1ccc(S(=O)(=O)N2CCOCC2)cc1)NCCCn1ccnc1	2.8	1.3	1.2	7.3
Cc1nc(C)c(-c2csc(Nc3ncccc3C)n2)s1	5.5	14.7	35.9	54.7*
Cc1cccc(C)c1NC(=O)C1C(c2ccc3c(c2)OCO3)=Nc2ccccc2N1C(=O)c1ccccc1 (stereo unspecified)	x	-2.7	x	x
O=C(/C=C/c1ccccc1)Nc1cccc(C(=O)NCCCc2ccccc2)c1	3.0	2.7	30.4	43.1*
C[C@@H]1CCCCO[C@@H](CN(C)Cc2ccc(C(=O)O)cc2)[C@H](C)CN([C@@H](C)CO)C(=O)c2cc(NC(=O)c3ccncc3)ccc2O1	x	x	x	0.4
CC(C)(C)NC(=O)c1ccccc1NC(=O)C1CCCO1 (stereo unspecified)	0.4	-1.3	3.6	x
CC(C)NC(=O)N1C[C@H]2[C@@H](c3ccccc31)[C@H](CO)N2C(=O)Nc1ccccc1	x	x	x	-3.5
O=C(COc1cccc(Cl)c1Cl)Nc1ccc2c(c1)CCC2	-0.2	8.1	24.8	x
O=C1OCc2ccc(NC(=O)c3c(F)cccc3Cl)cc21	1.1	1.7	12.2	-10.0
Cc1nc2ccc(NC(=O)CSc3ccccc3)cc2s1	3.9	50.0*	98.2*	54.4*
Cc1nc(NC(=O)C2CC2)sc1C(=O)Nc1ccccc1Cl	1.3	0.6	x	53.1*
O=C(Nc1ccc2c(c1)OCCO2)c1cc2sccc2n1Cc1ccccc1	-5.8	0.9	14.4	49.1*
C[C@@H]1CN([C@H](C)CO)C(=O)Cc2cc(NC(=O)Cc3ccccc3)ccc2O[C@@H]1CN(C)Cc1ccc(C(F)(F)F)cc1	x	x	x	-0.3
CCOC(=O)c1c(C)[nH]c(C(=O)COC(=O)c2ccncc2)c1C	1.7	-0.6	-5.3	5.1
O=c1oc2ccccc2cc1-c1csc(NN=C2CCCCC2)n1	0.7	x	77.2	66.4*
Cc1ccc(C2=N/C(=C\c3c(C)nn(-c4ccccc4)c3N3CCCC3)C(=O)O2)cc1	-1.5	-1.9	0.9	-0.4
N#Cc1ccccc1OCCN1C(=O)c2ccccc2C1=O	2.9	x	71.5	56.3*
N=C1/C(=C/c2ccc(OCc3ccccc3)cc2)C(=O)N=C2SC(CC(=O)N3CCOCC3)=NN12	0.1	3.2	35.2	42.0*
O=c1c2ccccc2nnn1CCc1ccccc1	0.6	42.7*	x	20.1
CCCCC#Cc1ccc2c(c1)COc1c3ccccc3nn1-2	2.3	23.3	13.4	71.3*
COc1ccc(NC(=O)Nc2ccc3c(c2)CC(=O)N([C@@H](C)CO)C[C@@H](C)[C@H](CN(C)S(=O)(=O)c2cccs2)O3)cc1	x	x	x	-5.0
CCSc1nnc(NC(=O)COc2ccccc2[N+](=O)[O-])s1	3.7	4.8	21.7	48.6*
Cc1cccc(NC(=O)CC2CCC2)c1	1.5	x	17.4	14.9
Cc1cc(C(=O)COc2ncnc3sccc23)c(C)n1C	7.2	x	55.2	55.1*
SMILES	FXN GAA850 act	Wnt bcat act	MITF TRPM1 HTS	esBAF inh
C[C@@H]1CCCCO[C@H](CN(C)C(=O)CCCN(C)C)[C@H](C)CN([C@@H](C)CO)C(=O)c2cc(NC(=O)c3ccccc3)ccc2O1	x	x	x	-1.7
CN(C)c1ccc(/C=C/C(=O)c2ccccc2)cc1[N+](=O)[O-]	1.9	33.9*	33.5	62.2*
CCOc1ccc(NC(=O)Cn2ncc3ccccc32)cc1	4.2	17.5	72.9	50.7*
Cc1ccc(Nc2cc(C)nc(-c3ccccc3O)n2)cc1	4.1	42.4*	x	52.6*
Nc1ccccc1C(=O)NN=Cc1cccc([N+](=O)[O-])c1	x	38.8*	x	u
O=C(NCC1CCCCC1)[C@H]1[C@H](CO)[C@H]2Cn3c(ccc(-c4cncnc4)c3=O)[C@@H]1N2	x	x	x	-7.1
C[C@H](CO)N1C[C@H](C)[C@@H](CN(C)C(=O)CC2CC2)Oc2cc(C3=CCCC3)ccc2S1(=O)=O	x	x	x	2.4
CCn1c(/C=C/c2c[nH]c3ccccc23)nc2ccccc2c1=O	5.2	8.9	113.6*	x
C[C@H]1CN([C@@H](C)CO)C(=O)c2cc(NC(=O)CCN3CCOCC3)ccc2O[C@@H]1CN(C)C(=O)Nc1ccc(F)cc1	x	x	x	-0.6
CCOC(=O)c1c(C)[nH]c(C(=O)COC(=O)c2cccnc2Cl)c1C	1.3	16.4	82.9*	64.8*
N/C(=N\OC(=O)c1ccc(Cl)cc1Cl)c1ccncc1	5.9	34.8*	x	x
O=C(CSc1nnc(-c2ccc(O)cc2)n1Cc1ccco1)c1cccs1	-1.9	x	x	3.3
CCOC(=O)c1sc(-c2ccc(F)cc2)cc1N	7.3	x	97.7*	56.6*
N#C/C(=C/c1ccc(N2CCOCC2)o1)C(=O)Nc1ccccc1	6.2	50.3*	57.7	36.1
COc1ccc(-c2ccc3n(c2=O)C[C@@H]2[C@@H](CO)[C@H](C(=O)NC4CCC4)N(S(C)(=O)=O)[C@H]32)cc1	x	x	x	-5.4
N#C/C(=N\Nc1ccc([N+](=O)[O-])cc1)C(=N)N1CCOCC1	3.4	26.0	52.8	x
Cc1[nH]c2ccccc2c1/C=N/Nc1nc2ccccc2[nH]1	4.4	97.7*	x	x
O=c1oc(CCCO)cc2ccc(C#Cc3ccsc3)cc12	3.6	46.1*	121.4*	66.7*
C[C@H](CO)N1C[C@H](C)[C@@H](CN(C)Cc2ccc3c(c2)OCO3)Oc2ccc(NC(=O)CCN3CCOCC3)cc2CC1=O	x	x	x	-2.9
Cc1ccc(S(=O)(=O)Nc2ccc3c(c2)CC(=O)N([C@H](C)CO)C[C@@H](C)[C@H](CN(C)S(=O)(=O)c2ccc(F)cc2)O3)cc1	x	x	x	3.7
O=C(C=Cc1ccco1)c1ccc2ccccc2c1	7.3	61.2*	57.6	x
CNC(=O)c1c(Br)cnn1-c1ccc(C)cc1	3.8	17.8	43.7	83.5*
COc1ccccc1NC(=O)Nc1ccc2c(c1)CCC2	1.9	18.6	111.9*	x
CN(C)S(=O)(=O)c1cccc(C(=O)N=C2N=C3C=CC(Cl)=CN3Cc3ccccc32)c1	5.3	63.5*	26.1	x
Cc1ccc(OCC(=O)O/N=C(\N)c2cccnc2)cc1	3.0	14.0	36.6	x
SMILES	FXN GAA850 act	Wnt bcat act	MITF TRPM1 HTS	esBAF inh
O=C(Nc1cccc(F)c1)Nc1ccccn1	2.8	x	x	38.1
O=C(Nc1cccc(F)c1)c1ccco1	1.9	2.7	21.1	44.9*
COc1ccc(-c2cn(CC[C@H]3CC[C@H](NS(=O)(=O)c4ccccc4C)[C@@H](CO)O3)nn2)cc1	x	x	x	1.3
Cc1nc2c(-c3ccccc3)c[nH]n2c(=O)c1Cc1ccccc1	4.0	5.6	20.5	46.8*
O=C(NC(=S)Nc1ncc(Br)cc1Br)c1ccccc1	4.3	11.9	35.8	53.0*
CC(C)CN(CCOc1cccc(N2C(=O)C3=C(CCCC3)C2=O)c1)CC(C)C	0.5	42.3*	-15.9	x
COc1ccc(NC(=O)Nc2cccc3c2O[C@H](CN(C)C(=O)Nc2ccc4c(c2)OCO4)[C@H](C)CN([C@@H](C)CO)C3=O)cc1	x	x	x	3.4
O=C(c1cc2c(ccc3ccccc32)o1)N1CCCCC1	0.6	38.1*	31.5	-19.3
O=C(NNC1=C(C(=O)C(F)(F)F)CCC1)c1ccccc1O	0.9	x	2.9	6.5
COc1ccc(NC(=O)N[C@H]2CC[C@H](CCNC(=O)CCN3CCCCC3)O[C@@H]2CO)cc1	x	x	x	1.2
